Experimental findings from ChEMBL document CHEMBL3433997, “St. Jude Leishmania screening dataset” (2016) are described below.

Holding throughout (type): functional
For assay [1], the target named is Solute carrier family 2, facilitated glucose transporter member 1 (Homo sapiens) (UniProt P11166). Description: ST_JUDE_LEISH: Cytotoxicity at 2uM final concentration against transgenic Leishmania Mexicana promastigotes LmGLUT1 that are glucose transport deficient and complemented with the human glucose transporter GLUT1. Activity is measured by DNA content using SYBR green in vitro.
Chain of Solute carrier family 2, facilitated glucose transporter member 1 (Homo sapiens) (P11166 whole entry): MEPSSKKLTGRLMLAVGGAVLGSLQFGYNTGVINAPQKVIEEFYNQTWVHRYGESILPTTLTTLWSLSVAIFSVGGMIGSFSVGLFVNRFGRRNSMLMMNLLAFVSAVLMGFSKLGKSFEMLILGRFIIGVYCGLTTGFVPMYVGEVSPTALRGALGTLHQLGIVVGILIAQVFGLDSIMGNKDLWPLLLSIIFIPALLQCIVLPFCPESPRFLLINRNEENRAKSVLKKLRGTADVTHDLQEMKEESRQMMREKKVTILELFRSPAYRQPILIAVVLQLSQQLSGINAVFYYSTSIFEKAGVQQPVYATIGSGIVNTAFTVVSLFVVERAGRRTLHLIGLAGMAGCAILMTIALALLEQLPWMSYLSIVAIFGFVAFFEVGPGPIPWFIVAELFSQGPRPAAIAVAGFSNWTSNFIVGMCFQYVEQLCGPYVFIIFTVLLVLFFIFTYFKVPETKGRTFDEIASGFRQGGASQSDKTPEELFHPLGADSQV

Assay [2] has as its target Hexose transporter 1 (Plasmodium falciparum) (UniProt O97467). Description: ST_JUDE_LEISH: Cytotoxicity at 2uM final concentration against transgenic Leishmania Mexicana promastigotes LmPfHT that are glucose transport deficient and complemented with the Plasmodium falciparum hexose transporter. Activity is measured by DNA content using SYBR green in vitro.
Assay [3] concerns the target Glucose transporter (Leishmania mexicana) (UniProt O61059). In words: ST_JUDE_LEISH: Cytotoxicity at 2uM final concentration against transgenic Leishmania Mexicana promastigotes LmGT2 that are glucose transport deficient and complemented with the L. Mexicana glucose transporter 2. Activity is measured by DNA content using SYBR green in vitro.

For `O=C(N[C@H]1CCN(CCc2ccc(O[C@H]3CCNC3)c(Cl)c2)C1)c1ccc(Cl)c(Cl)c1`, the results for the inhibition in assay [1], in assay [2] and in assay [3] were 1.64%, 1.22% and 3.35%, respectively.
For `CCn1c(Sc2ccc(C#N)c([N+](=O)[O-])c2)nnc1-c1cc(OC)cc(OC)c1`, in that order: 1.62%, 0.59% and -0.03%.
The matching figures for `CCN(CCN(C)C)Cc1ccc(-c2ccc(NS(=O)(=O)c3cccc4cccnc34)cc2)cc1`: 14%, 11.3% and 6.11%.
`CN1CCC(Oc2cc(NC(=O)Nc3ccc(-c4ccncc4)c(Cl)c3)ccc2Cl)CC1`: the inhibition came to 16% in assay [1], 13.7% in assay [2] and 9.26% in assay [3].
Regarding `O=C(NCc1cccc(Br)c1)c1ccc(CNC2CCN(Cc3ccccc3)CC2)cc1`, the inhibition in assay [1] is 5.34%; in assay [2], 1.61%; in assay [3] it was 5.37%.
As for `CCOc1ccc(Br)cc1/C=C/C(=O)Nc1ccc2c(c1)CCCN(C)C2`, the inhibition in assay [1] worked out at 11.6%; in assay [2], 10.4%; in assay [3], 11.8%.
For the compound `FC(F)(F)c1ccc2[nH]c(-c3ccc(-c4ccc(CNCCN5CCNCC5)cc4)cc3)nc2c1`, the inhibition in assay [1] is -1.44%; in assay [2], 0.13%; in assay [3], -1.25%.
The matching figures for `COc1ccc(O)c(C(=O)NCCc2ccc(OC)c(-c3ccc(C(C)(C)C)cc3)c2)c1`: 4.08%, 5.01% and 4.69%.
For `COc1cc2c(cc1OC)CN(CCCCc1ccc(NC(=O)c3cc(Cl)cc(Cl)c3)cc1)CC2`, in that order: 4.58%, 4.95% and -0.56%.
The matching figures for `CC1CCN(CCNC(=O)c2ccc3c(=O)n(Cc4ccc(Cl)cc4)c(=S)[nH]c3c2)CC1`: 1.28%, 2.93% and 1.91%.
Turning to `CCN(CC)C(=O)C1CCCN(c2cc(C)nc(Nc3ccc(Cl)cc3)n2)C1` (stereo unspecified), the inhibition in assay [1] came out at 0.86%; in assay [2], 1.03%; in assay [3] it was 0.51%.
The matching figures for `O=C(NCCN1CCOCC1)c1ccc(CNC(=O)c2ccc(O)c(-c3ccc(Cl)c(Cl)c3)c2)cc1`: 1.82%, 2.76% and 1.84%.
